Screen size: about 110,000 compounds; about 190 (0.17%) were called active. Many of the other results were omitted from the sample, so actives are more common in it than they were. Results with a measured potency or affinity are listed apart. A number with no mark means an inactive call. No stated cut-off is given here; in the data, active means inhibition above about 50%; inactive means the rest.
These compounds were tested against Dual specificity protein phosphatase 6 (Rattus norvegicus) (UniProt Q64346) (assay: MKP-3 phosphatase inhibitors, primary screen, biochemical, rat enzyme, in vitro (AID 425;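 further: plate controls were vehicle for no effect and reference inhibitor for full effect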)). Conditions: recombinant MKP-3 phosphatase activity, fluorescence; at 20 µM; hits give high values.
Chain of Dual specificity protein phosphatase 6 (Rattus norvegicus) (Q64346 whole entry, looked up): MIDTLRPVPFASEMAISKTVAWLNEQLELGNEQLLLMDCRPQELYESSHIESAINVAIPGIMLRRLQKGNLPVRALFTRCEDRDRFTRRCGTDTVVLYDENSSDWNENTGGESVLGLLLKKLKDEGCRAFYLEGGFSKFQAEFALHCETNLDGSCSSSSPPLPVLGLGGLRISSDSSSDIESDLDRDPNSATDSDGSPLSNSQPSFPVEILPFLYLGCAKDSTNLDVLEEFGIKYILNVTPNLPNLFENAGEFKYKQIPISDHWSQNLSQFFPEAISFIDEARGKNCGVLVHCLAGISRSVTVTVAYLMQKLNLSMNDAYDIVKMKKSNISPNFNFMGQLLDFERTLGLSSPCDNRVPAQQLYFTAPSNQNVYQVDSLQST
`CCN1CCN(c2ccc(C(F)(F)F)cn2)CC1` was tested, and the inhibition was 2.1%. With `CN(C)C(=O)Oc1ccc([N+](=O)[O-])cc1` the inhibition was -1.2%. `O=C1NC(=S)N(c2cccc(Cl)c2)C(=O)/C1=C/c1ccc(Cl)cc1` showed an inhibition of -0.2%. For `O=C(c1ccc(N2N=N2)cc1)c1ccc(N2N=N2)cc1`, the inhibition was -3.2%. `CN(C)C(=O)Oc1ccc(OC(=O)c2ccccc2)cc1` gave an inhibition of -6.4%. `COC(=O)CCCNC(=O)CN1CC(c2ccccc2)CC1=O` (stereo not given) was tested, and the inhibition was -1.1%. With `COc1ccc(N2C(=O)/C(=C/c3ccc(I)o3)C(=O)NC2=S)cc1` the inhibition was 108% (active). Compound `C=CCN1C(=O)NC(=O)C(=Cc2cccn2C)C1=O` has an inhibition of 2.3%. With `O=C1NC(=O)C(=Cc2ccc(OCc3cccc(C(=O)O)c3)cc2)C(=O)N1` the inhibition was -1%. `CCOc1ccc(N2C(=O)NC(=O)/C(=C\c3ccc(C)o3)C2=O)cc1` gave an inhibition of 3.6%. With `C=CCN1C(=O)/C(=C\C=C\c2ccco2)C(=O)NC1=S` the inhibition was 83.7% (active). `C=CCN1C(=O)/C(=C\c2cccn2-c2ccc([N+](=O)[O-])cc2)C(=O)NC1=S` gave an inhibition of 37.5%. Compound `O=C1NC(=O)N(c2ccccc2)C(=O)/C1=C/c1ccoc1` has an inhibition of 4.9%. With `O=C1NC(=S)N(c2ccccc2)C(=O)/C1=C/c1ccco1` the inhibition was 102% (active). With `O=C(c1cc2c(s1)CCCC2)N1CCC2(CC1)OCCO2` the inhibition was -11.3%. `CCOC(=O)C1CCN(/C=C2/C(=O)NC(=O)N(Cc3ccco3)C2=O)CC1` showed an inhibition of -5.2%. With `C=CCN1C(=O)/C(=C\c2cccn2-c2cccc([N+](=O)[O-])c2)C(=O)NC1=S` the inhibition was 94.7% (active). `O=[N+]([O-])c1ccc(N2CCN(Cc3ccccc3)CC2)c(Cl)c1` showed an inhibition of -2.4%. `Cc1cccc(N2C(=O)NC(=O)C(=Cc3ccco3)C2=O)c1` was tested, and the inhibition was 2.3%. For `O=C1c2ccccc2C2(c3ccc(Cl)cc3)NCCN12` (stereo not given), the inhibition was -7.5%. Work on `CN1CCN(c2ccc(NC(=O)C(C)(C)C)cc2)CC1` yielded an inhibition of -2.3%. In the case of `CCOc1ccc(N2C(=O)/C(=C/c3ccc(Br)o3)C(=O)NC2=S)cc1`, the inhibition is reported as 104% (active). `CN1CCN(Cc2nc3ccccc3n2C)CC1` was tested, and the inhibition was -3%. In the case of `Cn1cccc1/C=C1/C(=O)NC(=S)N(c2ccc(Cl)cc2)C1=O`, the inhibition is reported as 77.8% (active). `O=C1NC(=S)N(c2ccc(Br)cc2)C(=O)/C1=C/c1ccc(-c2ccccc2C(=O)O)o1` was tested, and the inhibition was 4.4%. `O=C1NC(=S)N(c2ccc(Cl)cc2)C(=O)/C1=C/c1ccc(-c2ccccc2C(=O)O)o1` was tested, and the inhibition was 6.3%. With `CCN1C(=O)/C(=C/c2ccoc2)C(=O)NC1=S` the inhibition was 107% (active). For `O=C1NC(=S)N(c2cccc(Br)c2)C(=O)/C1=C/c1cccs1`, the inhibition was 5.7%. In the case of `CC(C)c1ccc(N2C(=O)NC(=O)/C(=C/c3ccco3)C2=O)cc1`, the inhibition is reported as 4.9%. With `O=C(Nc1cccc(OC(=O)N2CCOCC2)c1)N1CCOCC1` the inhibition was 0.2%. For `COc1ccc(CN2C(=O)NC(=O)/C(=C\c3ccoc3)C2=O)cc1`, the inhibition was 5.2%. `O=c1c2ccccc2nc(-c2ccccc2F)n1-c1ccc(Cl)cc1` was tested, and the inhibition was 3.1%. With `CCN1C(=O)/C(=C/c2cccn2C)C(=O)NC1=S` the inhibition was 108% (active). `CCOc1ccc2ccccc2c1/C=C1\C(=O)NC(=S)N(c2ccccc2)C1=O` gave an inhibition of 0.5%. For `O=C(COc1ccc(Cl)cc1)N1CCN(Cc2ccc([N+](=O)[O-])cc2)CC1`, the inhibition was -0.9%. Work on `CCC1(c2ccccc2)C(=O)NC(=O)N(C(=O)c2cccc(F)c2)C1=O` (stereo not given) yielded an inhibition of -3.3%. Compound `CN1C(=O)C(=Cc2cccn2-c2cccc([N+](=O)[O-])c2)C(=O)N(C)C1=O` has an inhibition of 4.9%. `O=C1NC(=O)N(Cc2ccccc2)C(=O)/C1=C\C=C\c1ccco1` was tested, and the inhibition was 3.4%. With `O=C1NC(=O)N(c2cccc(Br)c2)C(=O)/C1=C/c1ccco1` the inhibition was 97.8% (active). In the case of `CCC1(C)CC(CCNCc2ccccc2)(c2ccc(C)cc2)CCO1` (stereo not given), the inhibition is reported as -4%. For `O=[N+]([O-])c1ccc(N2CCNCC2)cc1NCCOc1ccccc1`, the inhibition was 3.6%. For `O=C1NC(=S)N(c2cccc(Br)c2)C(=O)/C1=C/C=C/c1ccccc1`, the inhibition was 11.1%. Compound `CN(C)c1ccc(C=C2C(=O)NC(=S)N(c3ccccc3F)C2=O)cc1` has an inhibition of -0.6%. Compound `CN1C(=O)NC(=O)/C(=C/c2ccc(Br)o2)C1=O` has an inhibition of 6%. `CC(C)N1CCN(Cc2cc(Br)ccc2O)CC1` showed an inhibition of -1.8%. Work on `CN1C(=O)NC(=O)/C(=C/c2ccc(I)o2)C1=O` yielded an inhibition of -0.4%. `O=C1NC(=S)N(c2ccccc2F)C(=O)C1=Cc1ccco1` was tested, and the inhibition was 99% (active). Compound `CC1CCC(C(=O)NC(C(=O)N2CCC3(CC2)OCCO3)C(C)C)CC1` (stereo not given) has an inhibition of -15.8%. For `Cc1ccc(C=C2C(=O)NC(=S)N(c3ccccc3F)C2=O)s1`, the inhibition was 3%. With `O=C1NC(=O)N(c2ccc(Cl)cc2)C(=O)/C1=C/c1ccc(Br)o1` the inhibition was 41.4%. For `CCN1C(=O)/C(=C/c2ccc(OC)c3ccccc23)C(=O)NC1=S`, the inhibition was 2.2%. `Cc1ccccc1C(=O)Nc1cc(Cl)c([N+](=O)[O-])cc1Cl` showed an inhibition of 1.4%. In the case of `CCCc1[nH]nc2c1C1(C(=O)N(CC(N)=O)c3ccccc31)C(C(=O)OC)=C(N)O2` (stereo not given), the inhibition is reported as -2.9%. Work on `Cn1cc(/C=C2\C(=O)NC(=O)N(Cc3ccccc3)C2=O)c2ccccc21` yielded an inhibition of 2.1%. Work on `Cc1ccc(C=C2C(=O)N(C)C(=O)N(C)C2=O)o1` yielded an inhibition of -11.1%. With `CCOc1ccc(N2C(=O)/C(=C/c3ccc(C)cc3)C(=O)NC2=S)cc1` the inhibition was 2.5%. `O=C1NC(=S)N(c2cccc(Br)c2)C(=O)/C1=C/c1ccco1` was tested, and the inhibition was 108% (active). In the case of `O=C1N(CN2CCOCC2)c2ccccc2C1(O)c1c[nH]c2ccccc12` (stereo not given), the inhibition is reported as 0.3%. For `O=C1NC(=S)N(c2ccc(F)cc2)C(=O)/C1=C/c1ccc(Br)o1`, the inhibition was 90.9% (active). `C=CCN1C(=O)/C(=C\c2ccc(C)o2)C(=O)NC1=S` showed an inhibition of 8.6%. With `CN(CN1C(=O)C(=O)c2cc([N+](=O)[O-])ccc21)[N+](=O)[O-]` the inhibition was 86.6% (active). With `CCOc1ccc(N2C(=O)/C(=C/c3ccc(C)o3)C(=O)NC2=S)cc1` the inhibition was 13.5%. `CCOc1c(P(=S)(N(C)C)N(C)C)c(C)nn1-c1ccccc1` was tested, and the inhibition was -4.3%. Compound `Cc1ccc2nc3c(cc2c1)CC1(C(=O)N(C)C(=O)N(C)C1=O)C1CCCCN31` (stereo not given) has an inhibition of -20.3%. Work on `COc1ccc(N2C(=O)/C(=C/c3ccc(-c4cc(C(=O)O)ccc4Cl)o3)C(=O)NC2=S)cc1` yielded an inhibition of 9.5%. `CCOc1ccc(N2C(=O)/C(=C/c3cc(Cl)ccc3O)C(=O)NC2=S)cc1` gave an inhibition of 4.8%. In the case of `Cc1cc(OCc2ccc(F)cc2)c2c3c(c(=O)oc2c1)CCCC3`, the inhibition is reported as 2.6%. With `CCOc1ccc(N2C(=O)/C(=C/c3ccco3)C(=O)NC2=S)cc1` the inhibition was 107% (active). Compound `Clc1ccc(CCNCc2ccc3c(c2)OCO3)c(Cl)c1` has an inhibition of 1.1%. `Oc1ccc(CC2CC3CCN2CC3)cc1O` (stereo not given) was tested, and the inhibition was -5.2%.

— PubChem BioAssay AID425 (Sanford-Burnham Center for Chemical Genomics, 2006)
